According to the supplement of paper PMC10849652:
Of roughly 8,800 targets only a part is listed; those with a hit were picked by preference. About 0.5% of all pairs of compound and target were hits. Values without a mark were called inactive.

Key:
Experiment in all cases: log2 fold change, soluble protein after heating vs DMSO (PISA); higher = thermal stabilisation; K562 lysate, 10 uM; active = over 0.2 and 3.5 SD of the protein, either way, in both replicates (recomputed)
lapatinib = compound: CS(=O)(=O)CCNCc1ccc(-c2ccc3ncnc(Nc4ccc(OCc5cccc(F)c5)c(Cl)c4)c3c2)o1 [lapatinib]
Summary of the method: (§1)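 Soluble protein was defined as the supernatant remaining after 21,000xg for 90 min, following pooling of heated aliquots and adjustment to 0.5% NP-40 at 4°C. Before that, crude K562 extract at 1 mg/mL protein in PBS pH 7.4 with 1 mM MgCl2 was treated with 10 μM compound for 30 min and heated for 3 min across 48°C-58°C. Quantification used TMTpro 16plex LC-MS/MS with channel sums equalised, and values are log-two fold changes in thermal stability relative to solvent controls from duplicates.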

pictilisib = compound: CS(=O)(=O)N1CCN(Cc2cc3nc(-c4cccc5[nH]ncc45)nc(N4CCOCC4)c3s2)CC1 [pictilisib]
Summary of the method: as §1

crizotinib = compound: C[C@@H](Oc1cc(-c2cnn(C3CCNCC3)c2)cnc1N)c1c(Cl)ccc(F)c1Cl [crizotinib]
Summary of the method: as §1

[1] = compound: C[C@H](C1=CC=C(C=C1)C(=O)NC2=C3C=CNC3=NC=C2)N
Summary of the method: as §1

duvelisib = compound: C[C@H](Nc1ncnc2nc[nH]c12)c1cc2cccc(Cl)c2c(=O)n1-c1ccccc1 [duvelisib]
Summary of the method: as §1

gandotinib = compound: Cc1cc(Nc2cc(CN3CCOCC3)c3nc(C)c(Cc4ccc(Cl)cc4F)n3n2)n[nH]1 [gandotinib]
Summary of the method: as §1

tozasertib = compound: Cc1cc(Nc2cc(N3CCN(C)CC3)nc(Sc3ccc(NC(=O)C4CC4)cc3)n2)n[nH]1 [tozasertib]
Summary of the method: as §1

doramapimod = compound: Cc1ccc(-n2nc(C(C)(C)C)cc2NC(=O)Nc2ccc(OCCN3CCOCC3)c3ccccc23)cc1 [doramapimod]
Summary of the method: as §1

bafetinib = compound: Cc1ccc(NC(=O)c2ccc(CN3CC[C@H](N(C)C)C3)c(C(F)(F)F)c2)cc1Nc1nccc(-c2cncnc2)n1 [bafetinib]
Summary of the method: as §1

[2] = compound: Cc1cccc(CC(=O)N2CCc3c2ccc(-c2cn(C)c4ncnc(N)c24)c3F)n1
Summary of the method: as §1

nilotinib = compound: Cc1cn(-c2cc(NC(=O)c3ccc(C)c(Nc4nccc(-c5cccnc5)n4)c3)cc(C(F)(F)F)c2)cn1 [nilotinib]
Summary of the method: as §1

[3] = compound: Cc1nc(Nc2n[nH]c3c2CN(C(=O)N[C@H](CN(C)C)c2ccccc2)C3(C)C)c2sccc2n1
Summary of the method: as §1

dasatinib = compound: Cc1nc(Nc2ncc(C(=O)Nc3c(C)cccc3Cl)s2)cc(N2CCN(CCO)CC2)n1 [dasatinib]
Summary of the method: as §1

[4] = compound: Cc1ncc(-c2ccnc(Nc3ccc(S(C)(=O)=O)cc3)n2)n1C(C)C
Summary of the method: as §1

[5] = compound: Cn1cc(-c2ccc3c(c2)CCN3C(=O)Cc2cccc(C(F)(F)F)c2)c2c(N)ncnc21
Summary of the method: as §1

quisinostat = compound: Cn1cc(CNCC2CCN(c3ncc(C(=O)NO)cn3)CC2)c2ccccc21 [quisinostat]
Summary of the method: as §1

tipifarnib = compound: Cn1cncc1[C@@](N)(c1ccc(Cl)cc1)c1ccc2c(c1)c(-c1cccc(Cl)c1)cc(=O)n2C [tipifarnib]
Summary of the method: as §1

[6] = compound: NC(=O)Nc1cc(-c2cccc(F)c2)sc1C(=O)N[C@H]1CCCNC1
Summary of the method: as §1

[7] = compound: NC(=O)c1cnc(N[C@@H]2CCCC[C@@H]2N)nc1Nc1cccc(-n2nccn2)c1
Summary of the method: as §1

[8] = compound: NC1(c2ccc(-c3nc4ccn5c(=O)[nH]nc5c4cc3-c3ccccc3)cc2)CCC1
Summary of the method: as §1

UniProt P52630, sequence (P52630 whole entry, looked up): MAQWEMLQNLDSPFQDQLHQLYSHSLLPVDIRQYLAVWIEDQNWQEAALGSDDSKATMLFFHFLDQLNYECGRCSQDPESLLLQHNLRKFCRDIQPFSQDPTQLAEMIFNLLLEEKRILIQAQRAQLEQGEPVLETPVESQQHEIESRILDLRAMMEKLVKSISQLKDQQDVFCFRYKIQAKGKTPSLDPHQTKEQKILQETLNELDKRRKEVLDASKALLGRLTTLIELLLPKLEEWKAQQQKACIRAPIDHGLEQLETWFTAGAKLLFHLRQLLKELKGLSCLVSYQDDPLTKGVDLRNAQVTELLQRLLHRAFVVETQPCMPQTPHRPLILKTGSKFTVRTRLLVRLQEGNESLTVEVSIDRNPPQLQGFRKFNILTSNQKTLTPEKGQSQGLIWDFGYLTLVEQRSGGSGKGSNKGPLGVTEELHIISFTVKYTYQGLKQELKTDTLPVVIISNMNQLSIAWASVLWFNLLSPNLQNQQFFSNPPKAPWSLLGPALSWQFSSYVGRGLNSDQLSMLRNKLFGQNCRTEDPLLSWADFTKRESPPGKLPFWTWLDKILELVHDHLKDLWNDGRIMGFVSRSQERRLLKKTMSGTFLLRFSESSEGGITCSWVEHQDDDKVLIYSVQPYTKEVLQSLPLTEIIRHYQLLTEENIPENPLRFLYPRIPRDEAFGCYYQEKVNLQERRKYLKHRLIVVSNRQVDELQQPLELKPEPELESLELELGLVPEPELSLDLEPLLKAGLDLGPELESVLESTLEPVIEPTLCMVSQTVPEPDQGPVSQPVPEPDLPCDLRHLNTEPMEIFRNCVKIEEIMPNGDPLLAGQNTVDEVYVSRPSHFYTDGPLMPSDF
UniProt O95793, sequence (O95793 whole entry, looked up): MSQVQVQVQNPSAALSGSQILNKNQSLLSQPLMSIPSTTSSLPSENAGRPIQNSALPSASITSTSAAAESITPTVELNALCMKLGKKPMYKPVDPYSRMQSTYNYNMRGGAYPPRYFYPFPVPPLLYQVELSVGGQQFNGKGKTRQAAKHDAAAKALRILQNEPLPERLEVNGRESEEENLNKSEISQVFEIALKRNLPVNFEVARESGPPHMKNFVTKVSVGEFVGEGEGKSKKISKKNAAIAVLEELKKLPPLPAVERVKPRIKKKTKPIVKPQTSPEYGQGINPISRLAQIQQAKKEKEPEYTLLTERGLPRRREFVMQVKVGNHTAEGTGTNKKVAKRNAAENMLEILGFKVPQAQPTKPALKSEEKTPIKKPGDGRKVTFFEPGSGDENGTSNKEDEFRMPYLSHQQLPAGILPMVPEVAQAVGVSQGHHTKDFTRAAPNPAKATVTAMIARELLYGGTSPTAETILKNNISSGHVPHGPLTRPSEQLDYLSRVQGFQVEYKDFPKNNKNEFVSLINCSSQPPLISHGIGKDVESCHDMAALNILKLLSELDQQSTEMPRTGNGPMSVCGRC
UniProt Q9H2H9, sequence (Q9H2H9 whole entry, looked up): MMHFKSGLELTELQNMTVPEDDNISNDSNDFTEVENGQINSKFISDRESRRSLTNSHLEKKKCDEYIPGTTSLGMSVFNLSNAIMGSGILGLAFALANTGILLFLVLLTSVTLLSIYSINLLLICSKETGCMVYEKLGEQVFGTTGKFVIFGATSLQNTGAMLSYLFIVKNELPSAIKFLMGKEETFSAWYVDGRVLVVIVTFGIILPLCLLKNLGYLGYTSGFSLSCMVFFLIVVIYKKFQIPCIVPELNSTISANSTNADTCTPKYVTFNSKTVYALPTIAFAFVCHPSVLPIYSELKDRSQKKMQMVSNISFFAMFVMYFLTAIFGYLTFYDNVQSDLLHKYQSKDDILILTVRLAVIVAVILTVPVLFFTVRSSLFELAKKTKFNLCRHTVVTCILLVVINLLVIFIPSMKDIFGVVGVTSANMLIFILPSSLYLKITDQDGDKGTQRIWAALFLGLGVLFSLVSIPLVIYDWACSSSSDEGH
UniProt Q01650, sequence (Q01650 whole entry, looked up): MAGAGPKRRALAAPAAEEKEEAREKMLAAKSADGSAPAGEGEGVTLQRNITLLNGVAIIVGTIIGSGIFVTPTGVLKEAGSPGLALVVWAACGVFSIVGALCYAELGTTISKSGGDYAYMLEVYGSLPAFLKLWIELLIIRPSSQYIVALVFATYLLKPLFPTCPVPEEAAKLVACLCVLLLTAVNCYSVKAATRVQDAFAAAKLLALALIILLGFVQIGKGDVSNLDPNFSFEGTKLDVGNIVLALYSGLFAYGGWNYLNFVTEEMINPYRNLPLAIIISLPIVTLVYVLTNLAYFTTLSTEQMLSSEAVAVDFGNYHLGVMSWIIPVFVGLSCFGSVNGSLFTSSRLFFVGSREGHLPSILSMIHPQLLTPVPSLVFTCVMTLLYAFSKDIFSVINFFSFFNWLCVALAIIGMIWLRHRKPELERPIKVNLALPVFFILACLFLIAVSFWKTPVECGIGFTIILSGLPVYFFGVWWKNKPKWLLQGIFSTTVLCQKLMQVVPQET
UniProt Q6P1M0, sequence (Q6P1M0 whole entry, looked up): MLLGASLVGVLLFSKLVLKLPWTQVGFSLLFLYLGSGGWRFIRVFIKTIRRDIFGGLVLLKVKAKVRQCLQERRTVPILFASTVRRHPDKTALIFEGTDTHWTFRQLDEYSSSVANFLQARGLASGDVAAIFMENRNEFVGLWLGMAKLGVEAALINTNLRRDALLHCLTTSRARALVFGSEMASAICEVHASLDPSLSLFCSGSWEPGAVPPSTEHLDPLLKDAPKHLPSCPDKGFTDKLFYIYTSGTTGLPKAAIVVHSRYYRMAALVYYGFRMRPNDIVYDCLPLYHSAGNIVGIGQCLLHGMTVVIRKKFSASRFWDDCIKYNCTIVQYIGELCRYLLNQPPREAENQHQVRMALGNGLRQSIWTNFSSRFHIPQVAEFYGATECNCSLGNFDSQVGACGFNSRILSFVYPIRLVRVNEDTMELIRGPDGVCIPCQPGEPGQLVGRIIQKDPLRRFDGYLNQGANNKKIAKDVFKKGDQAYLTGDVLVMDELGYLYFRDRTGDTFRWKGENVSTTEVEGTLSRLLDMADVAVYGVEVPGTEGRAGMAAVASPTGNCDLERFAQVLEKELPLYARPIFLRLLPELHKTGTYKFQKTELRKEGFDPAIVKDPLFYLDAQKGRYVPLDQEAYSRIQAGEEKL
UniProt O95926, sequence (O95926 whole entry, looked up): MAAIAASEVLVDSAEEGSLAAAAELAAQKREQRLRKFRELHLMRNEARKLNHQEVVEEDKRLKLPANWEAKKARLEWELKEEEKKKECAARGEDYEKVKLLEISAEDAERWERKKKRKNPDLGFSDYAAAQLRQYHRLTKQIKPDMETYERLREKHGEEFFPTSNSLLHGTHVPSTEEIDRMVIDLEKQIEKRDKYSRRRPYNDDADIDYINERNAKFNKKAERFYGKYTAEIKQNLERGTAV
UniProt Q9HBM1, sequence (Q9HBM1 whole entry, looked up): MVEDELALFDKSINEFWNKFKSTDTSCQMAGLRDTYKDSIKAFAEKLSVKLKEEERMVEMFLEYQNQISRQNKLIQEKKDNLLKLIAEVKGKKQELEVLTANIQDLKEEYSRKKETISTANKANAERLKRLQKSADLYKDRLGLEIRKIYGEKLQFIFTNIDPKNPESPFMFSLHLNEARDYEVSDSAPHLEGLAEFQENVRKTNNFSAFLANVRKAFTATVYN
UniProt O43808, sequence (O43808 whole entry, looked up): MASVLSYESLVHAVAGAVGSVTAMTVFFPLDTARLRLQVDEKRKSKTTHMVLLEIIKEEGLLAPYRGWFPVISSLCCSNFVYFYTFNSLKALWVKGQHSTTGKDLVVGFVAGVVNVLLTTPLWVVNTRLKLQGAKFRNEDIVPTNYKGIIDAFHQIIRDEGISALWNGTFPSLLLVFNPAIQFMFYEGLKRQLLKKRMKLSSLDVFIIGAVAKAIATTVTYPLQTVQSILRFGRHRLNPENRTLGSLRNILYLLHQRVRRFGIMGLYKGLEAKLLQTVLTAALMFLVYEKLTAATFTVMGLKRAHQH
UniProt Q86XZ4, sequence (Q86XZ4 whole entry, looked up): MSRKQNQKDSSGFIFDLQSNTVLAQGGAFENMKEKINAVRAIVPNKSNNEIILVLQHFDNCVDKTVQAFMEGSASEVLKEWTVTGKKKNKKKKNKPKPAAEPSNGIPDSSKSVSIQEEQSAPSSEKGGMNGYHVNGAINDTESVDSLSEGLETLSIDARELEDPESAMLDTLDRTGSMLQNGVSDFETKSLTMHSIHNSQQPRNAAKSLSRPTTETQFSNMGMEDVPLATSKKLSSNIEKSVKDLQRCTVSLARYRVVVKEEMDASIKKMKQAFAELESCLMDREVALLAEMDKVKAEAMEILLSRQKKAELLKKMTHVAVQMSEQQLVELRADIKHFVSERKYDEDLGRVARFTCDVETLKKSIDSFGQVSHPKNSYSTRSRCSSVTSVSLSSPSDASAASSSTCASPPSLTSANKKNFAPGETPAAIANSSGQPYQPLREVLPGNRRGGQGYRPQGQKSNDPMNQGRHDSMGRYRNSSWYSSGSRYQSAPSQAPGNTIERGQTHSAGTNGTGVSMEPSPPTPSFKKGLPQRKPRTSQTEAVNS
UniProt O00161, sequence (O00161 whole entry, looked up): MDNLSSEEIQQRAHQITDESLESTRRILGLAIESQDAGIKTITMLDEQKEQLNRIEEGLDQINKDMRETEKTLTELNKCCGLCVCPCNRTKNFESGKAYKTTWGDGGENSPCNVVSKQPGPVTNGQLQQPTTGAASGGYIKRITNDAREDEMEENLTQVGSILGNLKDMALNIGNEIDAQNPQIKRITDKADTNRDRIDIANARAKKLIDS
UniProt Q96KF7, sequence (Q96KF7 whole entry, looked up): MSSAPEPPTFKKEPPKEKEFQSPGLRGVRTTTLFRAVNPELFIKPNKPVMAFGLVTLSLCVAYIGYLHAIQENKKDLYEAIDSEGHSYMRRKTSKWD

Target	log2 fold change (lapatinib)	log2 fold change (pictilisib)	log2 fold change (crizotinib)	log2 fold change [1]	log2 fold change (duvelisib)	log2 fold change (gandotinib)	log2 fold change (tozasertib)	log2 fold change (doramapimod)	log2 fold change (bafetinib)	log2 fold change [2]	log2 fold change (nilotinib)	log2 fold change [3]	log2 fold change (dasatinib)	log2 fold change [4]	log2 fold change [5]	log2 fold change (quisinostat)	log2 fold change (tipifarnib)	log2 fold change [6]	log2 fold change [7]	log2 fold change [8]
SNAP23 (UniProt O00161)	0.005	-0.035	0.067	0.034	-0.004	0.007	0.005	0.002	0.059	-0.05	0.001	0.015	0.045	-0.013	0	0.035	0.036	-0.019	-0.016	0.031
SMIM8 (UniProt Q96KF7)	-0.053	-0.079	-0.041	-0.146	0.019	0.128	-0.038	-0.059	-0.035	0.018	0.059	-0.018	0.032	0.055	-0.023	0.084	-0.033	-0.02	-0.045	-0.013
SLC25A17 (UniProt O43808)	-0.033	0.015	-0.052	-0.303 (active)	0.029	0.072	-0.069	0.007	-0.066	0.085	-0.049	0.006	0.01	0.032	0.023	-0.125	-0.068	0.028	0.038	-0.026
SMG6 (UniProt Q86US8)	0.009	-0.032	0.028	-0.097	-0.1	0.025	-0.096	0.051	-0.049	0.039	-0.067	0.028	0.048	0.079	0.082	-0.05	-0.065	0.028	0.065	0.011
SLC27A2 (UniProt O14975)	0.063	-0.049	-0.092	-0.067	0.031	0.286	0.117	0.064	0.015	-0.014	0.056	-0.027	0.038	-0.053	-0.011	-0.078	0.031	-0.06	-0.033	0.029
SKA3 (UniProt Q8IX90)	0.009	-0.022	-0.029	-0.008	-0.022	-0.011	-0.008	0.002	0.027	0.034	-0.046	-0.018	-0.028	0.023	0.002	-0.093	-0.02	0.044	0.034	-0.004
STAT2 (UniProt P52630)	0.005	-0.024	-0.146	0.008	0.004	-0.082	0.047	0.037	-0.078	0.093	-0.017	0.006	-0.024	-0.086	0.025	-0.117	-0.024	0.054	0.016	-0.016
SLC7A5 (UniProt Q01650)	-0.004	0.026	-0.069	-0.308 (active)	0.051	0.201 (active)	-0.012	0.019	0.046	0.129	0.022	0.008	0.055	0.014	0.008	-0.106	0.003	0	-0.029	-0.003
SPATS2 (UniProt Q86XZ4)	0.027	-0.119	0.09	-0.016	0.048	0.145	-0.062	-0.126	-0.206	-0.164	-0.069	0.042	-0.073	0.074	-0.03	0.144	0.013	-0.107	-0.005	-0.013
SYF2 (UniProt O95926)	0.026	0.003	-0.008	-0.023	-0.144	0.055	-0.066	0.04	-0.026	-0.016	-0.023	0	-0.036	0.005	0.003	-0.008	0.046	-0.016	0.04	-0.106
SLC27A4 (UniProt Q6P1M0)	-0.052	-0.005	-0.049	-0.04	0.037	0.095	-0.045	0.149	-0.057	0.052	-0.061	0.002	0.026	-0.036	0.048	-0.123	0.096	0.036	-0.023	0.036
SNW1 (UniProt Q13573)	0.019	-0.002	0.002	0.155	-0.018	-0.037	-0.01	-0.002	-0.002	-0.007	0.002	-0.009	0.024	-0.036	-0.015	0.012	0.009	-0.016	-0.01	-0.01
STAU1 (UniProt O95793)	-0.018	0.03	0.005	0.27 (active)	0.019	-0.086	0.014	0.056	-0.089	-0.062	-0.008	-0.024	-0.004	-0.002	0.007	0.003	-0.009	0.037	0.001	0.005
SLC38A1 (UniProt Q9H2H9)	-0.008	-0.01	-0.064	-0.218	0.048	0.096	0.026	-0.009	0.003	0.095	-0.001	0.007	0.001	-0.002	-0.041	-0.123	-0.032	-0.015	0.001	-0.024
SPC25 (UniProt Q9HBM1)	0.029	0.029	0.001	-0.01	-0.021	-0.007	-0.013	-0.005	-0.031	0.011	0.042	-0.02	0.002	0.03	0.046	-0.019	0	-0.01	0.002	0
SRP54 (UniProt P61011)	0.021	-0.021	0.019	-0.035	-0.024	0.039	-0.004	0.041	-0.029	0.04	0.039	0.006	-0.021	0	0.034	0.048	-0.047	-0.001	-0.013	-0.015
